Sampled rows, rich in hits. Any-hit rate of the full collection: about 1.3%.
TRPML1 ag: activates the human TRPML1 channel; Q9GZU1; TRPML1-expressing cells, Ca2+ dye fluorescence, FDSS; activation, % (concentration not given with the values); 0.12% of 410,000 active; AID 624414; in the data active means activation above about 50%; inconclusive means mostly about 30% to 49%
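Tet-induced TRPML1-DL cells, 1,500 per well, cultured overnight, were loaded with a no-wash Ca2+ dye for 45–90 min. Calcium fluorescence was recorded on the FDSS for 110 s after compound addition, before the EC80 agonist (4 uM 54-4) was added.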
KCNH2 WT inh: blocks the wildtype human KCNH2 potassium channel; U2OS, BacMam KCNH2, thallium flux FluxOr; active compounds read low; 0.37% of 340,000 active; activity change, % at 1.84 µM; AID 720551;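 active means maximum activity change below -70%; inconclusive means maximum activity change between -70% and -50%; inactive means maximum activity change above -50%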
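U2OS cells were transduced with wild-type KCNH2 virus (2.03 x 10^8 / mL) for 4 h at room temperature, then cultured overnight at 37 C. Thallium flux was read with FluxOr dye. Rate constants were normalized to DMSO controls.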
TRPV1 ag: activates the human vanilloid receptor TRPV1; Q8NER1; TRPV1-expressing cells, Fluo-8 calcium influx, agonist mode; activation, % at 8.33 µM; 0.19% of 320,000 active; in the data active means activation above about 80%; inconclusive means between about 30% and that limit
Target sequence (Q8NER1 whole entry, looked up): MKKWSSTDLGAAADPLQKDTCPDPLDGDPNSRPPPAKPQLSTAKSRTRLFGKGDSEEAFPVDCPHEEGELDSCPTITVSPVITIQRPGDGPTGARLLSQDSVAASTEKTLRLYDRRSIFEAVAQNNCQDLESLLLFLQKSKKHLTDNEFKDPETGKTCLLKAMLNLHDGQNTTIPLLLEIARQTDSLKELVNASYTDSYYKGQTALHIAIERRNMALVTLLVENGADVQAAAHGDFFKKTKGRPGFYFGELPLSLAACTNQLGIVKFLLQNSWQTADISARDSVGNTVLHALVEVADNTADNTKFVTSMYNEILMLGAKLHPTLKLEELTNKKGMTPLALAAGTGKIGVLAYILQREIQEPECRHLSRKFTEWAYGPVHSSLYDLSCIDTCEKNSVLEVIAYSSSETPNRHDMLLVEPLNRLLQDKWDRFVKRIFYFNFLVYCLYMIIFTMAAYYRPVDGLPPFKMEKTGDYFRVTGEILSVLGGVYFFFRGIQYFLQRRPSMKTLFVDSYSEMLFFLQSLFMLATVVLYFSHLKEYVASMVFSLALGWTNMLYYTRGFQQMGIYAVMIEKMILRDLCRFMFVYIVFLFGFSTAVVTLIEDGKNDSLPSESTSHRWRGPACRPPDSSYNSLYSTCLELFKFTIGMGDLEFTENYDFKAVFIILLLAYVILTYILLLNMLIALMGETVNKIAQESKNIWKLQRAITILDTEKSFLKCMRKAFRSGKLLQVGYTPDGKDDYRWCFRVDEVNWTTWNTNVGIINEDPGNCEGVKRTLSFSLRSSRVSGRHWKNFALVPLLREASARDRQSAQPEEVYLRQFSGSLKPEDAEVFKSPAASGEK
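Cells expressing TRPV1 were dye-loaded with Fluo-8 and read kinetically: 10 s baseline, 3 min after compound (agonist portion), then 2 min after EC20 capsaicin (allosteric enhancer portion). Calcium-bound dye fluorescence at 480/520 nm.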
TRPML1 blocker: inhibitors of human TRPML1 channel | Q9GZU1 | TRPML1-inducible cells, Ca2+ dye fluorescence, FDSS; active compounds read low; inhibition of EC80 agonist-evoked calcium signal | activity change, negative = inhibition, % (test concentration not listed) | 0.02% of 390,000 active | AID 624415; in the data active means activity change below about -50%; inconclusive means between about -30% and that limit;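 further: stimulus is agonist 54-4 at its EC80 concentration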
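TRPML1-DL cells, Tet-induced overnight (~16 h, 37 °C) at 1,500 cells/well, were loaded with Ca8 no-wash dye plus quencher for 45-90 min at room temperature. Compounds were pinned during FDSS kinetic reading; agonist 54-4 at EC80 (4 uM final) then added.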
KCNH2 3.1 inh: KCNH2 3.1 (human) potassium channel inhibition. U2OS KCNH2 3.1, thallium flux FluxOr; active compounds read low. activity change, % (tested at about 1.8 µM). 0.95% of 340,000 active;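 active means maximum activity change below -70%; inconclusive means maximum activity change from -70% to -50%; inactive means maximum activity change above -50%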;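 further: thallium influx rate constant from kinetic fluorescence after stimulation buffer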
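Channel expression came from 3.1 mutant virus (1.77 x 10^8 /mL) applied to suspended U2OS cells for 4 h. Flux was tracked with FluxOr dye plus Red40 quencher, and kinetic rate constants normalized to controls.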
TRPV1 potentiator: human TRPV1 potentiation | Q8NER1 | TRPV1-expressing cells, Fluo-8 calcium influx, capsaicin EC20 potentiation | potentiation, % at 8.33 µM | 0.02% of 320,000 active | AID 540277; in the data active means potentiation above about 80%; inconclusive means between about 30% and that limit
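TRPV1-expressing cells were cultured overnight at 35.5C and loaded with Fluo-8 calcium dye for 40 to 90 min at room temperature. After a 10 s baseline, compound was added and calcium influx was read kinetically for 3 min (ex 480/em 520 nm).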
A number is an active result; 0 = inactive; ? = inconclusive; - = not tested or not shown.

SMILES	TRPML1 ag	KCNH2 WT inh	TRPV1 ag	TRPML1 blocker	KCNH2 3.1 inh	TRPV1 potentiator
CN(C)C(=O)c1ccc(NC(=O)CC2SC(N3CCCC3)=NC2=O)cc1 (configuration not stated)	0	0	0	0	0	0
COc1ccc(OC)c(NC(=O)c2cnn(-c3ccc(C)cc3)c2C2CCNCC2)c1	0	-	-	0	-	-
Cc1cc(CNC(=S)Nc2ccc(Br)cc2Cl)nn1C	0	0	94	0	0	0
COc1ccc(OC)c(C(=O)NC(CC(N)=O)c2ccc(NCC3CC3)c([N+](=O)[O-])c2)c1 (configuration not stated)	0	0	0	0	-121.3	0
CCCCNc1c(-c2cccc(-c3cc(C(C)=O)cs3)c2)nc2cc(C)ccn12	0	0	0	0	-70.6	?
O=C(Cc1ccccc1)NCCSC1CCCCC1	0	-	94	0	0	0
CC1=CC(C)(C)N(C(=O)CCl)c2ccccc21	0	0	0	0	0	0
CCCCN(C(=O)c1ccc2c(c1)OCO2)C1CCS(=O)(=O)C1 (configuration not stated)	0	0	0	0	-76	0
COc1ccc(/C=C/C(=O)OCC(=O)Nc2cc3oc4ccccc4c3cc2OC)cc1	-	-	0	-	-	0
O=C(NCc1ccccn1)C(=O)NCc1ccccn1	0	0	0	0	0	96.7
Fc1ccc(CNC(=S)NCc2ccccc2)cc1	0	0	84.2	0	0	0
COc1ccccc1NC(=O)CN1C(=O)CC(c2ccc(C)c(C)c2)=Nc2ccccc21	0	-	-	0	-	-
O=C(O)c1ccc2c3c(cccc13)C(=O)N(c1ccccc1)C2=O	0	0	0	0	-104	0
COc1cccc(-c2ccc(NC(=O)C3CCCN(CCCn4cccn4)C3)cc2)c1 (configuration not stated)	0	0	0	0	-83.8	0
CCOc1ccccc1CN1CCNC(=O)C1CC(=O)N(C)Cc1nonc1C (configuration not stated)	0	0	0	0	0	0
CC1CCN(CCOc2ccc(C(=O)c3ccccc3)cc2)CC1	0	0	0	0	0	81.5
O=C(CCCCCBr)N1CCC(CC2CC(c3ccc(Cl)cc3)=NO2)(C(=O)NCC2CCCCC2)CC1 (configuration not stated)	0	-95	0	0	?	0
Oc1ccc(N=Nc2ccc3c(c2)OCCO3)c(O)c1	-	-73.0	0	-	0	0
COc1cccc(CN2CCCC(C(=O)c3ccc4c(c3)OCO4)C2)c1O (configuration not stated)	0	0	0	0	0	0
CCOCCCNC(=O)c1ccc(OC)c(OC2CCN(C(C)C)CC2)c1	0	0	0	0	0	0
CCOC(=O)/C(=C\C=C1/Sc2cc(OCC)c(OCC)cc2N1CC)C(C)=O	89	0	?	0	0	0
COc1ccc(OC)c(C(c2nnnn2CCc2ccccc2)N2CCN(c3ccccc3)CC2)c1 (configuration not stated)	50.8	0	0	0	0	0
COc1cccc(NC(=O)c2ccccc2OCC(=O)Nc2ccc(Br)cc2)c1	0	-	-	-	-	-
COc1ccc(C2C(C(=O)Nc3cccnc3)=C(C)Nc3nc(SCc4ccccc4)nn32)cc1 (configuration not stated)	0	-	-	0	-	-
COc1ccccc1NC(=O)CN1CCN(Cc2ccccc2)CC1	0	0	0	0	0	0
SMILES	TRPML1 ag	KCNH2 WT inh	TRPV1 ag	TRPML1 blocker	KCNH2 3.1 inh	TRPV1 potentiator
CC(=O)c1c(O)cc(C)n(-c2ccc(F)cc2)c1=O	0	0	0	0	0	0
CN(C)c1cccc(C(=O)OCCCC(=O)c2ccc(F)cc2)c1	0	0	0	0	-129.9	0
Cc1ccccc1NC(=O)CN1CCC(n2nnc3ccccc32)CC1	0	0	0	0	0	0
CN1CCc2c1nc1ccccc1c2NC(=O)CN1CCCC1	0	0	0	0	0	0
COc1cccc(C(=O)C2CCCN(Cc3ccc(OC)c(Cn4cncn4)c3)C2)c1 (configuration not stated)	0	0	0	0	0	0
COCC(=O)N(C)[C@H]1C[C@H]2c3[nH]c4ccccc4c3CCN2C(=O)[C@H]1[C@H](C)O	0	0	-	0	0	-
O=C(NCCCCNC(=O)C1CCCC1)C1CCCC1	0	-264.5	0	0	0	0

Screening data as filed in PubChem.
